Active and inactive are the calls of the source. How the source made its calls: active means hit-call score of the fitted dose curve at least 0.9, where 1 is the maximum; inactive means score below 0.9.

The record followed here is PubChem BioAssay (EPA / NIEHS).

This experiment can be described thus: BSK_3C_VCAM1: BioMAP Diversity Plus: 3C Assay for Vascular cell adhesion molecule 1 (VCAM1) Biomarker Activity (AID 2282999). The settings on record: BioMAP 3C HUVEC, VCAM1 ELISA, cytokine-stimulated; actives raise or lower the signal. As to the method:
BSK_3C is a cell-based, multiplexed-readout assay that uses umbilical vein endothelium, a human vascular primary cell, with measurements taken at 24 hours after chemical dosing in a 96-well plate.BSK_3C_VCAM1 is an assay component measured in the BSK_3C assay. It measures VCAM-1 antibody related to regulation of gene expression using ELISA technology.Data from the assay component BSK_3C_VCAM1 was analyzed into 1 assay endpoint. This assay endpoint, BSK_3C_VCAM1, was analyzed with bidirectional fitting relative to DMSO as the negative control and baseline of activity. Using a type of binding reporter, gain or loss-of-signal activity can be used to understand changes in the signaling as they relate to the gene VCAM1. Furthermore, this assay endpoint can be referred to as a primary readout, because this assay has produced multiple assay endpoints where this one serves a signaling function. To generalize the intended target to other relatable targets, this assay endpoint is annotated to the cell adhesion molecules intended target family, where the subfamily is Immunoglobulin CAM.
The levels of cell surface (or secreted, indicated by the prefix "s") biomarker endpoints were measured by ELISA. Overt cytotoxicity to cells in confluent adherent cultures (all systems other than the BT system) was assessed by measuring total protein levels using sulforhodamine B (SRB) staining in parallel cultures at the time of biomarker measurements, indicated as SRB endpoints. For proliferation assays for adherent cell types, individual cell types are cultured at sub-confluence and relative cell numbers quantified by SRB staining at time points optimized for each system (48 h: 3C and CASM3C systems; 72 h: BT and HDF3CGF systems; 96 h: SAg system). SRB was performed by staining cells with 0.1% SRB after fixation with 10% TCA and reading wells at 560 nm.Viability and proliferation of PBMC (T cells) was quantified by Alamar Blue reduction for the SAg and BT systems. For PBMC viability (referred to as PBMC Cytotoxicity within the assay endpoint names), cells were plated (75,000/well in a 96-well plate) and then chemical samples added for 1 h before addition of activators, SEB and TSST-1 (20 ng/mL final concentration each). Cells were incubated for 90 h. Then, Alamar Blue (20 uL/well) (Invitrogen, Cat DAL1100) was added for 6 h, and the plates were read with a fluorescence microplate reader at 546/580 nm (excitation/emission). For PBMC proliferation, cells were plated and activated as above but incubated for only 16 h prior to addition of Alamar Blue. Plates were read after 6 h.
(In an ELISA, binding on a coated surface is turned into a signal by an enzyme label.)
With `COP(=S)(OC)Oc1ccc(S(=O)(=O)N(C)C)cc1`, the result was inactive.

For the molecule `CCOP(=S)(OCC)SCCS(=O)(=O)CC`, the outcome was inactive.

`C[C@]12CCC(=O)C[C@@H]1CC[C@@H]1[C@@H]2CC[C@]2(C)[C@@H](O)CC[C@@H]12`: the result was inactive.

As to `Oc1c(I)cc(I)cc1I`, the AC50 is 15.5 µM (active).

In the case of `ClC(Cl)=C(Cl)C(Cl)=C(Cl)Cl`, the AC50 was 29.2 µM (active).

For `NC(=O)O`, the result was inactive.

Regarding `NC(=S)Nc1ccccc1`, the outcome was inactive.

Take `BrCCBr`: the result was inactive.

As for `O=[N+]([O-])c1ccc2c3c(cccc13)CC2`, the outcome was inactive.

With `Cn1sc(Cl)cc1=O`, the AC50 was 36.1 µM (active).

For the molecule `Nc1ncc([N+](=O)[O-])s1`, the outcome was inactive.

Regarding `ClC1(Cl)C2(Cl)C3(Cl)C4(Cl)C(Cl)(Cl)C5(Cl)C3(Cl)C1(Cl)C5(Cl)C24Cl` (stereo not given), the result was inactive.

Turning to `CCOP(=S)(OCC)SCSP(=S)(OCC)OCC`, the result was inactive.

With `CC(=O)OC(c1ccccc1)C(Cl)(Cl)Cl` (stereo not given), the outcome was inactive.

On to `Nc1ccc(-c2ccc(N)c(Cl)c2)cc1Cl`, for which the result was inactive.

For the molecule `O=C(O)C(F)(F)C(F)(F)C(F)(F)C(F)(F)C(F)(F)C(F)(F)F`, the outcome was inactive.

Regarding `CC1(C)Cc2cccc(O)c2O1`, the outcome was inactive.

With `O=C(O)C(Cl)(Cl)Cl`, the outcome was inactive.

With `ClCC(Cl)CCl`, the result was inactive.

For the molecule `Cc1ccccc1N`, the outcome was inactive.

As to `O=C(Nc1ccc2[nH]ccc2c1)c1cc2cc(F)ccc2n1Cc1cccc(F)c1`, the AC50 was 11.7 µM (active).

As for `COP(=S)(OC)Oc1cc(Cl)c(Cl)cc1Cl`, the result was inactive.

Turning to `CC12CC1(C)C(=O)N(c1cc(Cl)cc(Cl)c1)C2=O` (stereo not given), the outcome was inactive.

With `COP(=S)(OC)Oc1ccc(Sc2ccc(OP(=S)(OC)OC)cc2)cc1`, the result was inactive.

As to `CCC(C)(C)c1ccc(O)c(C(C)(C)CC)c1`, the AC50 is 11.5 µM (active).

Consider `C(=NC1CCCCC1)=NC1CCCCC1`, for which the concentration at half-maximal activity (AC50) is 30.3 µM (active).

`CC(C)(OO)c1ccccc1`: the outcome was inactive.

Turning to `CCOP(=S)(OCC)Oc1nc(Cl)c(Cl)cc1Cl`, the half-maximal activity concentration (AC50) was 25.8 µM (active).

With `COC(=O)c1sccc1S(=O)(=O)NC(=O)Nc1nc(C)nc(OC)n1`, the result was inactive.

`Nc1cccc2ccccc12`: the outcome was inactive.

For the molecule `O=S(=O)(c1ccc(Cl)cc1)c1ccc(Cl)cc1`, the result was inactive.

Turning to `O=[N+]([O-])c1ccc(O)c([N+](=O)[O-])c1`, the outcome was inactive.

For the molecule `CC(=O)C(Cl)C(=O)N(C)C` (stereo not given), the half-maximal activity concentration (AC50) was 20 µM (active).

On to `CC(C)c1ccc(CO)cc1`, for which the result was inactive.

Consider `O=Cc1cccc(Oc2ccccc2)c1`, for which the result was inactive.

For the molecule `OCc1ccco1`, the result was inactive.

For the molecule `COP(=S)(OC)Oc1c(Cl)cc(C)cc1Cl`, the result was inactive.

In the case of `CCOP(=S)(OCC)Oc1ccc(S(C)=O)cc1` (stereo not given), the outcome was inactive.

In the case of `O=C(OC1CCCCC1)c1ccccc1C(=O)OC1CCCCC1`, the AC50 is 11.7 µM (active).

On to `CCCCC(CC)CO[N+](=O)[O-]` (stereo not given), for which the result was inactive.

As usually defined, the AC50 is the concentration at which the activity in the assay is half-maximal.
